Molecules are shown by their SMILES. Results filed as inconclusive are left out. A number with no mark means an inactive call. The source made the active and inactive calls. Calls come from the whole dose curve; as a rule, active = well fitted curve in the direction sought with a large enough effect; inconclusive = small, poorly fitted or top-dose-only effect, or another doubt; inactive = no such curve, though single readings can be large; an effect the other way counts as inactive or inconclusive.

Results on 22 compounds are retold here after PubChem BioAssay (NCATS).

Test [1] in a line: qHTS of pediatric cancer cell lines to identify multiple opportunities for drug repurposing: Primary screen for TC32 cells (AID 1347089). Note: nearly all actives have a fitted effect of over 60% in size. Note: potency is the fitted concentration of half-maximal effect. In outline: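 In the primary qHTS, MIPE compounds were tested at 11 concentrations (0.78 nM to 46 µM) and NPC compounds at 8 (0.59 nM to 46 µM) on TC32 cells for 48 h. CellTiter-Glo luminescence gave viability.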
In general terms: qHTS replaces the single test concentration by a dilution series.

Test [2] is described as follows: qHTS of pediatric cancer cell lines to identify multiple opportunities for drug repurposing: Primary screen for DAOY cells (AID 1347090). Note: series mostly up to about 46 µM; nearly all actives have a fitted effect of over 55% in size. A digest of the protocol: (§1)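 Eight- or eleven-point concentration series, 48 h treatment at 37 degrees C in growth media; readout CellTiter-Glo luminescence. Potency and efficacy were taken from the concentration-response curves.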

Test [3] in a line: qHTS of pediatric cancer cell lines to identify multiple opportunities for drug repurposing: Primary screen for U-2 OS cells (AID 1347096). Note: nearly all actives have a fitted effect of over 50% in size. Note: potency is the fitted concentration of half-maximal effect. A digest of the protocol:
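Cells (500-1,000/well) in growth media were settled 5 h at 37 degrees C, then given compounds for 48 h. Viability was read as CellTiter-Glo luminescence. Primary runs used MIPE at 11 points (0.78 nM-46 µM) and NPC at 8 points (0.59 nM-46 µM); follow-ups used 11 points.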

Test [4] in a line: qHTS of pediatric cancer cell lines to identify multiple opportunities for drug repurposing: Primary screen for SJ-GBM2 cells (AID 1347091). Note: potency is the fitted concentration of half-maximal effect. In outline:
as §1

The nature of test [5]: qHTS of pediatric cancer cell lines to identify multiple opportunities for drug repurposing: Primary screen for A673 cells (AID 1347092). Note: nearly all actives have a fitted effect of over 45% in size. Note: potency is the fitted concentration of half-maximal effect. In outline: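 48 h compound exposure, A673, 500-1,000 cells/well, 37 degrees C/5% CO2. MIPE: 11-point, 0.78 nM-46 µM; NPC: 8-point, 0.59 nM-46 µM (final). Readout CellTiter-Glo luminescence after 15 min RT.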
The nature of test [6]: qHTS of pediatric cancer cell lines to identify multiple opportunities for drug repurposing: Primary screen for SK-N-MC cells (AID 1347093). Note: potency is the fitted concentration of half-maximal effect. In outline:
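Metabolically active cells were quantified by ATP-dependent luminescence (CellTiter-Glo, 15 min at room temperature) following 48 h treatment. Cells had been plated at 500-1,000 per well and settled for 5 h beforehand.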

A short description of test [7]: qHTS of pediatric cancer cell lines to identify multiple opportunities for drug repurposing: Primary screen for BT-37 cells (AID 1347094). Note: potency is the fitted concentration of half-maximal effect. A digest of the protocol:
(§2)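 Readout: CellTiter-Glo luminescence, 48 h treatment. Controls DMSO (neutral) and bortezomib 2.3 µM final (positive). Potency and efficacy taken from primary-screen concentration-response curves.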

The nature of test [8]: qHTS of pediatric cancer cell lines to identify multiple opportunities for drug repurposing: Primary screen for NB-EBc1 cells (AID 1347095). Note: potency is the fitted concentration of half-maximal effect. A digest of the protocol:
as §2

For the compound `O=C(Nc1cccc2c(=O)cc(-c3nn[nH]n3)oc12)c1ccc(OCCCCc2ccccc2)cc1`, the Potency entry in test [1], in test [2] and in test [3] was “inactive” throughout.

Take `O=C(NC[C@H](O)CO)c1ccncc1Nc1ccc(I)cc1F`: the Potency result in test [1] and in test [4] was “inactive” throughout.

As for `Clc1ccc(COC(Cn2ccnc2)c2ccc(Cl)cc2Cl)c(Cl)c1` (centres undefined), the Potency result in test [1] is “inactive”. The figures for the Potency in test [4] and in test [5] were 18700 nM (active) and 23500 nM (active), respectively.

For `CN(C)CCN(C)C(=O)c1ccc(NC(=O)Nc2ccc(-c3nc(N4CCOCC4)c4ccn(CC(F)(F)F)c4n3)cc2)cc1`, the Potency was 147 nM (active) in test [1]; 105 nM (active) in test [4]; 2960 nM (active) in test [5]; 26.4 nM (active) in test [6]; 48.5 nM (active) in test [7]; 935 nM (active) in test [8]. Moreover, the Potency in test [3] was 4690 nM (active).

For `CCN1CCC(n2cc(CNc3cc(Cl)c4ncc(C#N)c(Nc5ccc(F)c(Cl)c5)c4c3)nn2)CC1`, the Potency result in test [1] and in test [3] was “inactive” in each case. Further, the Potency is 18700 nM (active) in test [4], 14800 nM (active) in test [5] and 24300 nM (active) in test [7].

With `OC[C@H]1O[C@@H](Oc2ccc(O)cc2)[C@H](O)[C@@H](O)[C@H]1O`, the Potency entry in test [1], in test [4], in test [7], in test [8] and in test [3] was “inactive” throughout. Moreover, the Potency in test [6] was 13200 nM (active).

Consider `CCCCn1c(=O)n(Cc2ccccc2F)c(=O)c2[nH]c(Cc3ccc(NC(C)=O)cc3)nc21`, for which the Potency entry in test [1], in test [4], in test [7], in test [8] and in test [3] was “inactive” throughout. Also, in test [6], the Potency is 10500 nM (active).

`CN1CCc2c(n(Cc3ccc(C(=O)NO)cc3)c3ccccc23)C1`: the Potency entry in test [1] and in test [3] was “inactive” in each case. In addition, the Potency is 16600 nM (active) in test [4], 14800 nM (active) in test [5] and 9350 nM (active) in test [6].

Turning to `CC[C@H](NC(=O)[C@H](C)NC)C(=O)N1C[C@@H](O)C[C@H]1Cc1c(-c2[nH]c3cc(F)ccc3c2C[C@H]2C[C@H](O)CN2C(=O)[C@H](CC)NC(=O)[C@H](C)NC)[nH]c2cc(F)ccc12`, the Potency entry in test [1] and in test [3] was “inactive” in each case. Moreover, the Potency is 46.9 nM (active) in test [4], 11.8 nM (active) in test [5], 217 nM (active) in test [7] and 418 nM (active) in test [8].

As for `O=C(c1ccc(C(=O)N2CCC(N3CCCC3)CC2)c(Nc2ccccc2)c1)N1CCC(N2CCCC2)CC1`, the Potency result in test [1], in test [4], in test [5], in test [7], in test [8] and in test [3] was “inactive” in each case.

`NC[C@H]1O[C@H](O[C@@H]2[C@@H](O)[C@@H](O[C@H]3O[C@H](CO)[C@@H](O)[C@H](N)[C@@H]3O)[C@H](N)C[C@@H]2N)[C@H](O)[C@@H](O)[C@H]1O`: the Potency entry in test [1], in test [4], in test [5], in test [7], in test [8] and in test [3] was “inactive” in each case.

For `C[C@@H]1O[C@@H](O[C@H]2CC[C@@]3(C)[C@H](CC[C@@H]4[C@H]3C[C@@H](O)[C@]3(C)[C@@H](C5=CC(=O)OC5)CC[C@]43O)C2)C[C@H](O)[C@@H]1O[C@H]1C[C@H](O)[C@H](O[C@H]2C[C@H](O)[C@@H](O)[C@@H](C)O2)[C@H](C)O1` (stereo in doubt), the Potency in test [1] is 380 nM (active); in test [4], 121 nM (active); in test [5], 171 nM (active); in test [7], 112 nM (active); in test [8], 303 nM (active); in test [3], 340 nM (active).

In the case of `CC=C(C(=CC)c1ccc(O)cc1)c1ccc(O)cc1`, the Potency result in test [1] and in test [3] was “inactive” each time. In addition, the Potency in test [4] was 20900 nM (active); in test [5], 23500 nM (active); in test [6], 11800 nM (active).

Regarding `CC(=O)OCC(=O)[C@@]12OC(C)(C)O[C@H]1C[C@H]1[C@@H]3C[C@H](F)C4=CC(=O)C=C[C@]4(C)[C@@]3(F)[C@@H](O)C[C@@]12C`, the Potency entry in test [1], in test [4], in test [5], in test [7] and in test [3] was “inactive” throughout.

For `CC1(C)C(N(O)C(=O)Nc2ccc(Cl)cc2)N(c2ccc(Cl)cc2)C(=O)N1CC(=O)NN=CC=Cc1ccc([N+](=O)[O-])o1` (centres undefined), the Potency entry in test [1] and in test [3] was “inactive” each time. Also, the Potency in test [4] is 18700 nM (active); in test [5], 23500 nM (active).

With `CN1[C@H]2CC[C@H]1CC(OC(=O)c1c[nH]c3ccccc13)C2` (some centres undefined), the Potency entry in test [1], in test [4], in test [5], in test [7] and in test [3] was “inactive” each time.

As to `CCNC(=O)CCCC=CC[C@@H]1[C@H](C=CC(O)CCc2ccccc2)[C@@H](O)C[C@@H]1O` (some centres undefined), the Potency result in test [1], in test [4], in test [5], in test [6], in test [8] and in test [3] was “inactive” each time.

On to `CCC[C@H](Nc1nc(-c2ccc(NC(=O)NCC)c(OC)c2)ncc1C)c1cccnc1`, for which the Potency in test [1] is 93 nM (active); in test [4], 10.5 nM (active); in test [6], 11.8 nM (active); in test [7] it was 13.7 nM (active); in test [8], 6.6 nM (active).

Regarding `CC(C)C[C@@H](N)[C@H](O)C(=O)N[C@H](C(=O)N[C@H](C(=O)N[C@@H](CC(=O)O)C(=O)O)C(C)C)C(C)C`, the Potency result in test [1], in test [4], in test [5], in test [7], in test [8] and in test [3] was “inactive” each time.

Turning to `O=C1C(CCC(O)c2ccc(F)cc2)C(c2ccc(O)cc2)N1c1ccc(F)cc1` (centres undefined), the Potency result in test [1], in test [4], in test [6], in test [7], in test [8] and in test [3] was “inactive” each time.

`CCCCC[C@H](O)C=C[C@H]1[C@H](O)CC(=O)[C@H]1CCCCCCC(=O)O`: the Potency entry in test [1], in test [4], in test [6], in test [7] and in test [8] was “inactive” throughout.

For the compound `CC[C@H](C)n1cc(C)c2c(C(=O)NCc3c(C)cc(C)[nH]c3=O)cc(-c3ccc(N4CCNCC4)nc3)cc21`, the Potency entry in test [1], in test [4], in test [8] and in test [3] was “inactive” throughout. The Potency in test [6] was 590 nM (active); in test [7], 19300 nM (active).
